# Rows were chosen to be rich in hits. Some 9.3% of all compounds tested hit in one or more screens of this group.
# SMN2 splice enh: SMN2 splice variant enhancement | AID 1458 | Potency, µM (top dose mostly 46.1 µM), for inactives: top-dose activity change, positive = activation, usual class: activators | 210,000 tested, 2.8% active | HEK293 SMN2-luciferase splicing reporter, luminescence, 30-36 h; note: % of control where 0% means no effect; nearly all actives have a fitted effect of over 55% in size
#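 qHTS luciferase splicing reporter: luminescence rises when SMN2 exon 7 is included in transfected HEK293 cells. Compound exposure lasted 30-36 h at 37C, with 4.5 mM final sodium butyrate as control, followed by a ONE-Glo read.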
# NPC1 prom act: activators of NPC1 promoter. Potency, µM (top dose mostly 9.22 µM), for inactives: at the top dose activation, actives largely listed as activators. Huh7 NPC1 promoter luciferase reporter, 24 h. 320,000 tested, 2.4% active. AID 485313; note: % of control where 0% means no effect; nearly all actives have a fitted effect of over 60% in size
#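 Luminescence read-out of NPC1 promoter-driven luciferase in stably transfected Huh7 cells; compounds delivered in DMSO and left 24 h at 37C, 5% CO2, qHTS titration format.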
# FLuc modulator: firefly luciferase modulation, counter-screen for miR-21 project | P08659 | purified FLuc, Km substrates, luminescence inhibition | Potency, µM (titrated, usually from 57.5 µM), inactives show at the highest dose activity change, negative = inhibition, usual class: inhibitors | 360,000 tested, 6.9% active;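 note: plate controls were vehicle for no effect and reference inhibitor for full effect; nearly all actives have a fitted effect of over 55% in size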
# Target sequence (P08659 whole entry, looked up): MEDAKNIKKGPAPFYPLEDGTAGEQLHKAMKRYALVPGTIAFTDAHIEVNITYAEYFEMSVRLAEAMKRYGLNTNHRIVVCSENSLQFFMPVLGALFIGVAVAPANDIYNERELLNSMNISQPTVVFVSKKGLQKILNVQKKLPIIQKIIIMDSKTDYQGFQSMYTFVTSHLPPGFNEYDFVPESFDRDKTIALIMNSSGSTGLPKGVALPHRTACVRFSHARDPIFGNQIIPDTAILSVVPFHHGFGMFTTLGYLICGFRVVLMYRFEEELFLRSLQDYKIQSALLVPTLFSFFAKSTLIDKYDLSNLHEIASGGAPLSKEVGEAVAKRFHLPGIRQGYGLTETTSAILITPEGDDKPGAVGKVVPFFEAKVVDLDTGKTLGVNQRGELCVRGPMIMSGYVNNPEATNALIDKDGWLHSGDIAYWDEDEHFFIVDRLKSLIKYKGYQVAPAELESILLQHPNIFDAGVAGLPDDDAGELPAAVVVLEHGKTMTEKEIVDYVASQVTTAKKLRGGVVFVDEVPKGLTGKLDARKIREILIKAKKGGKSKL
#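 Biochemical qHTS of compounds, final roughly 60 µM downward over six points, against 10 nM purified firefly luciferase using Km concentrations of substrates (10 uM D-luciferin, 10 uM ATP) in Tris acetate pH 7.5 buffer; luminescence output.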
# Rab9 promoter act: activators of Rab9 promoter; Huh7 Rab9 promoter-luciferase reporter, luminescence, 24 h; Potency, µM (series often up to 9.22 µM), for the others: at the highest dose activation, negative = inhibition, hits mostly activators; 320,000 tested, 2.8% active; note: % of control where 0% means no effect; nearly all actives have a fitted effect of over 60% in size
#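 Rab9 promoter-driven luciferase in stably transfected Huh7 cells; 1500 cells/well rested 2 h, exposed to compound in DMSO for 24 h at 37 °C, 5% CO2. Luminescence read 10 min after adding luciferase reagent at ambient temperature.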
# ELG1 repair inh: inhibitors of ELG1-dependent DNA repair in HEK293T cells. Potency, µM (titrated, usually from 46.1 µM), for the others: top-dose activity change, negative = inhibition, hits mostly inhibitors. 330,000 tested, 2.3% active. HEK293T ELG1-luciferase reporter, luminescence, 16 h; DNA damage induced by 5-fluorouridine; note: % is set by controls: 0 for no effect and ±100 for the full control effect; nearly all actives have a fitted effect of over 55% in size
#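 Overnight (16 hr) co-exposure of 2,000 cells/well to 5-fluorouridine and compound at 37 °C preceded detection. Luciferase was quantified via ONE-Glo luminescence; loss of signal denotes inhibition.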
# ELG1 genotox: inducers of genotoxicity in HEK293T ELG1-luciferase cells; HEK293T ELG1-luciferase reporter, luminescence, 16 h; Potency, µM (top dose mostly 46 µM), for the others: at the top dose activity change, positive = activation, most hits filed as activators; 330,000 tested, 1.3% active; AID 504466; note: % of control where 0% means no effect; nearly all actives have a fitted effect of over 60% in size
#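 Genotoxic stress is detected as increased luminescence from luciferase-tagged ELG1 in HEK293T cells, measured with ONE-Glo after a 16 hr treatment at 37 °C.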
# * = called active by the depositor; ? = inconclusive; . = no result shown; [ ] = another dose, or the depositor's remark. Calls come from the whole dose curve; as a rule, active = well fitted curve in the direction sought with a large enough effect; inconclusive = small, poorly fitted or top-dose-only effect, or another doubt; inactive = no such curve, though single readings can be large; an effect the other way counts as inactive or inconclusive. Potency is the fitted concentration of half-maximal effect.
SMILES,SMN2 splice enh,NPC1 prom act,FLuc modulator,Rab9 promoter act,ELG1 repair inh,ELG1 genotox
CCOC(=O)C(NC(C)=O)C(=O)Nc1c(C)cccc1C (configuration not stated),16.4%,0.2%,-2.0%,-0.8%,1.3%,2.0%
O=C(OCc1csc(-c2ccccc2)n1)c1ccc(O)cc1,20.9%,16.7%,19µM*,?,?,?
O=C(Nc1cccnc1)c1cc(-c2ccc(Br)cc2)on1,10.7%,-0.5%,2.13µM*,0.1%,?,5.8µM*
O=C(COC(=O)C1CC1)Nc1ccc(Cl)cc1Cl,.,-4.3%,?,-1.7%,12.6%,0.9%
COc1ccc(O)c(/C=N/N=C2/C(=O)Nc3ccccc32)c1,-4.5%,-1.9%,4.78µM*,0.8%,?,5.4%
NS(=O)(=O)c1ccc(NCc2ccccc2OCc2ccc(F)cc2)cc1,-34.2%,-2.1%,3.0%,-8.1%,?,-0.1%
CCC(=O)Nc1cc2nn(-c3ccccc3)nc2cc1Cl,0.891µM*,0.316µM*,0.675µM*,0.282µM*,?,0.517µM*
COc1cccc(CCNC(=O)CCCC(=O)c2ccccc2)c1,.,-6.5%,2.1%,0.4%,-6.1%,0.5%
COc1ccc(C(C)=O)cc1CC(=O)Nc1ccccc1-c1ccccc1,.,-1.6%,-0.1%,-1.8%,11.6µM*,-2.4%
CC1CCN(S(=O)(=O)c2ccc3c(c2)N(CC(=O)NC(C)c2ccccc2)C(=O)CO3)CC1 (configuration not stated),17.4%,.,2.5%,.,.,.
CCOc1ccc(CNc2nc3ccccc3n2C)cc1,.,3.16µM*,12µM*,2µM*,?,?
CCOc1ccc(C(=O)Nc2cccc(-c3nc4ccccc4[nH]3)c2C)cc1[N+](=O)[O-],-9.8%,-3.1%,9.53µM*,1.6%,?,-1.5%
C=CCNC(=O)c1ccc(-c2nc(-c3ccc(Cl)cc3Cl)cs2)cc1,4.47µM*,5.2%,-4.7%,7.6%,13.2%,2.0%
CC(=O)Nc1ccc(/C=N/NC(=O)c2cc3cc(C)ccc3nc2C)cc1,-22.3%,11.2%,6.01µM*,17.0%,?,?
CCCN(Cc1nnc(-c2ccccc2Cl)o1)C(=O)c1cc(S(=O)(=O)N2CCOCC2)ccc1F,.,0.5%,2.4%,-0.7%,?,-2.9%
CN(C)c1ccc(C(=S)NCc2ccco2)cc1,-15.2%,?,13.5µM*,0.447µM*,?,0.461µM*
O=C(CC(=O)c1cccc([N+](=O)[O-])c1)Nc1ccccc1Cl,-11.7%,16.4%,23.9µM*,11.9%,0.1%,3.4%
Cc1cnc(C(=O)OCC(=O)NC(=O)c2ccccc2)cn1,.,2.7%,1.7%,-8.1%,17.1%,4.5%
CC(=O)Oc1cccc(C(=O)Nc2ccc3c(c2)C(=O)N(CC2CCCO2)C3=O)c1 (configuration not stated),.,22.0%,?,3.5%,22.6%,3.4%
OCC[C@@H]1C[C@@H](O)[C@H](O)[C@]2(Cc3ccccc3CO2)O1,.,-6.1%,-1.1%,-1.1%,?,6.6%
Cc1c(C(=O)OCC(=O)NC(C)c2ccccc2)oc2ccccc12 (configuration not stated),.,-4.1%,-1.2%,-1.9%,10.0%,1.7%
CC(=O)/C=C(\C)Nc1ccc(-c2cnc(-c3ccccc3)o2)cc1,3.98µM*,1µM*,1.9µM*,0.447µM*,?,2µM*
C=CC[C@@H](CC(=O)N(CCO)Cc1ccccc1)C(=O)N[C@@H](COC(=O)[C@H](CC=C)CC(=O)OC(C)(C)C)Cc1c[nH]c2ccccc12,.,.,.,.,?,-10.2%
CCOC(=O)C1(CCc2ccccc2)CCN(C(=O)c2occc2C)CC1,.,-2.9%,-17.5%,-3.9%,?,-5.1%

# Screens from PubChem BioAssay.
